# CHO-K1 Ca antag: M1 antagonist counterscreen hit in parental CHO-K1 cells | ATP-induced calcium, Fluo-8 fluorescence | inhibition, % at 3 µM | actives 0.6% (n = 360,000) | AID 602250;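 active = inhibition above a per-plate cutoff, the plate's mean sample inhibition plus 3 SD, cut at about 24% in these data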
# M1 ag: activates human CHRM1 receptor. actives 0.33% (n = 360,000). activation, % at 3 µM. P11229. CHO-K1 hM1, Fluo-8 calcium fluorescence, agonist mode; 0% DMSO, 100% acetylcholine EC100. AID 588814;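 active = activation above the run's mean compound activation plus 3 SD, cut at about 16% in these data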;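 also: peak over basal fluorescence ratio within a 140 s kinetic read after compound addition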
# Target sequence (P11229 whole entry, looked up): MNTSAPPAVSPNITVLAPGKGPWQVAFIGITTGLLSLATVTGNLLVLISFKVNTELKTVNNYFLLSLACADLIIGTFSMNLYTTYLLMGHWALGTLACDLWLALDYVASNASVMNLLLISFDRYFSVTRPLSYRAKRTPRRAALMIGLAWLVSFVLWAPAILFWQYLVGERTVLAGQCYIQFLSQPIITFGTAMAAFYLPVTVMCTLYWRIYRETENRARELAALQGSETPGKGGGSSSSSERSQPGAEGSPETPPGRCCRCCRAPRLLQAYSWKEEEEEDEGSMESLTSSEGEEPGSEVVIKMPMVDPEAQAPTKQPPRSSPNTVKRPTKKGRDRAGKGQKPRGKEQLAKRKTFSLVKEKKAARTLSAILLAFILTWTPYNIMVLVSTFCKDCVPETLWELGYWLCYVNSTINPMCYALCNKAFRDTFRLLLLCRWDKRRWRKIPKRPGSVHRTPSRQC
# CHO-K1 Ca ag: counter-screen for M1 agonists: effect in parental CHO-K1 cells; activation, % at 3 µM; Fluo-8 calcium fluorescence; scaled to maximal ATP response, vehicle zero; actives 0.48% (n = 360,000); AID 602248; in the data active = activation above about 15%;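 also: untransfected CHO-K1 host cells lacking M1 receptor as counterscreen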
# M1 PAM parental: nonselective activator or artifact in parental CHO-K1 calcium assay. ATP EC20, Fluo-8 calcium fluorescence; 0% at ATP EC20, 100% at ATP max. activation, % at 3 µM. actives 0.02% (n = 360,000). AID 602247;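 active = activation above the run cutoff, the mean activation of all test compounds plus 3 SD, cut at about 40% in these data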;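 also: peak over basal fluorescence ratio in a 140 s read after ATP addition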
# M1 PAM: potentiates human M1 receptor response to acetylcholine. CHO-K1 hM1, Fluo-8 calcium fluorescence, ACh EC20; 0% = ACh EC20, 100% = maximal ACh. actives 0.088% (n = 360,000). activation, % at 3 µM; in the data active = activation above about 19%, passing the limit was not always enough
# M1 antag: human CHRM1 antagonism; P11229; CHO-K1 hM1, Fluo-8 calcium fluorescence, ACh EC80 antagonist; inhibition, % at 3 µM; actives 1.3% (n = 360,000);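 active = percent inhibition above its own plate's cutoff, namely the mean of that plate's compound wells plus 3 SD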;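 also: peak over basal fluorescence ratio during 140 s after agonist addition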
# Numbers stand for hits; – = inactive; · = no result shown. Only some compounds are listed: those with a hit (about 2.4% of all), similar ones and a draw of the others.
SMILES,CHO-K1 Ca antag,M1 ag,CHO-K1 Ca ag,M1 PAM parental,M1 PAM,M1 antag
CCCCN(C(=O)CSc1nnc(-c2ccc(OC)cc2)n1CC)c1c(N)n(Cc2ccccc2)c(=O)[nH]c1=O,28,–,–,–,–,–
CC(C)CC(=O)NC(Nc1ccc([N+](=O)[O-])cc1)C(Cl)(Cl)Cl (stereo not drawn),–,–,16.4,–,–,–
COc1ccc(-c2cc(C(=O)N3CCN(c4ccccc4O)CC3)c3ccccc3n2)cc1OC,–,–,–,–,–,46.2
O=C(NCCCNC(=O)c1c(F)cccc1F)c1c(F)cccc1F,–,–,–,–,–,–
Cc1ccccc1OCC(=O)OC1CCN(C)CC1,–,–,–,–,–,32.0
O=C(Cc1coc2ccc3ccccc3c12)Nc1nccs1,26.0,–,–,–,–,–
COCCNC(=O)C1CCC(Cn2c(=S)[nH]c3ccccc3c2=O)CC1 (stereo not drawn),30,–,–,–,–,–
O=C(O)COCC(=O)N1CCN(C(c2ccccc2)c2ccccc2)CC1,–,–,–,–,–,57.7
CCOc1c(C)cnc2c1c(=O)n(Cc1ccccc1F)c(=O)n2C,–,–,–,–,–,–
COc1ccc(NC(=O)[C@H](C)NC(=O)C2CCN(S(=O)(=O)c3ccc(C)cc3)CC2)cc1OC,–,–,–,–,–,–
COc1ccc(CCN=C(N)NS(=O)(=O)c2cc(F)ccc2OC)cc1,–,–,–,–,–,–
O=C(COc1ccc(Cl)cc1Cl)NC(=O)NC1CCCC1,–,–,–,–,–,–
COc1cc2c(cc1OC)CN(C(=S)Nc1ccccc1Cl)CC2,–,–,17,–,–,–
Clc1ccccc1OCc1nnc(-c2ccccc2Br)o1,–,–,–,–,–,–
COc1ccccc1CN(C)C[C@H]1OCc2cnnn2CCCC(=O)N([C@H](C)CO)C[C@@H]1C,–,–,–,–,–,–
CCOc1ccc(N(CC(=O)N2CCN(Cc3ccccc3)CC2)S(C)(=O)=O)cc1,–,–,–,–,–,–
COc1ccccc1CNC(=O)[C@H](Cc1c[nH]c2ccccc12)NC(=O)[C@@H]1Cc2ccccc2CN1,–,–,–,–,–,–
CC(Sc1nnc(-c2cccnc2)n1-c1ccccc1)C(=O)NCc1ccc2c(c1)OCO2 (stereo not drawn),–,–,–,–,–,–
Cc1ccc(/C=C/C(=O)NCCCN2CCN(CCCNC(=O)/C=C/c3ccc(C)cc3)CC2)cc1,–,–,–,–,–,–
COC(C#CCCN(C)C)(c1ccccc1)c1ccccc1,–,–,–,–,–,99
Cc1ccnc(NC(=O)CCC(=O)c2cc(C)sc2C)c1,–,–,–,–,–,–
CCc1nnc(NS(=O)(=O)c2ccc(Nc3ccc4nonc4c3[N+](=O)[O-])cc2)s1,29.4,–,–,–,–,–
O=C(OCC(=O)N1CCOCC1)c1ccc(Cl)cc1[N+](=O)[O-],–,–,–,–,–,–
O=C1CCc2cc(NS(=O)(=O)c3ccccc3)cc3c2N1CC3,–,–,–,–,–,–
O=C(CSc1nnc(SCc2ccccc2)s1)NNC(=S)Nc1ccccc1,29,–,–,–,–,–
SMILES,CHO-K1 Ca antag,M1 ag,CHO-K1 Ca ag,M1 PAM parental,M1 PAM,M1 antag
CC(C)NC(=O)c1ccc2sc([C@H]3C[C@H](O)[C@@H](CO)O3)nc2c1,–,–,–,–,–,–
Cc1occc1C(=O)NNC(=O)Nc1ccc(Cl)c(Cl)c1,–,–,–,–,–,–
C=CC[C@@H](CC(=O)N(CCO)Cc1ccccc1)C(=O)N[C@H](COC(=O)[C@@H](CC=C)Cc1ccc(F)cc1)c1ccccc1,–,–,–,–,–,–
OC(COc1cccc2ccccc12)CN1CCN(c2cccc(Cl)c2)CC1 (stereo not drawn),–,–,21.2,–,–,–
COc1ccc(NC(=O)Cn2nc(C(=O)O)c3ccccc3c2=O)cc1OC,–,–,–,–,–,–
Nc1nc(CN2CCC(Cc3ccccc3)CC2)nc(Nc2ccccc2)n1,–,–,–,–,–,31.4
CC(C)N(CCNC(=O)COc1ccc2oc3c(c2c1)CCCC3)C(C)C,–,–,–,–,–,–
CCC1NC(=O)c2cc3ccccc3cc2-n2c1nc1ccc(OC)cc1c2=O (stereo not drawn),–,–,–,–,–,–
COc1ccc(/C=C/CN2CCCC(CCC(=O)NCc3ccc(F)c(F)c3)C2)cc1 (stereo not drawn),–,–,–,–,–,84.3
CCOc1cccc(CN2CCCC(C(=O)Nc3cccc(-n4cccn4)c3)C2)c1 (stereo not drawn),–,–,–,–,–,–
Cc1cc(NC(=O)C(C)SCC(=O)OC(C)C(=O)Nc2ccc(F)cc2Cl)no1 (stereo not drawn),–,–,–,–,–,–
CCCCN(CCCC)CCNC(=O)CN1C(=O)CSc2ccc(S(=O)(=O)N3CCOCC3)cc21,–,–,–,–,–,87
COc1ccccc1N1CCN(CC(=O)NCC2CCCO2)CC1 (stereo not drawn),27,–,–,–,–,–
COC(=O)C1CCN(c2cc(=O)n(Cc3ccc(F)cc3)c(=O)[nH]2)CC1,–,–,–,–,–,–
OC(CSc1ccccc1)CN1CCN(c2cccc(Cl)c2)CC1 (stereo not drawn),–,24.6,–,–,–,–
Cc1c(C(=O)N2CCOCC2)sc(NC(=O)Cc2ccccc2)c1C#N,–,–,–,–,–,–
O=C(NCc1cccs1)c1ccc2sc(COCCO)nc2c1,–,–,–,–,–,–
CCOC(=O)Cc1csc(NC(=O)CSc2ncnc3c2cnn3-c2ccccc2Cl)n1,–,–,–,–,–,27.6
N#C/C(=C\c1coc2ccc(O)cc2c1=O)C(=O)Nc1nc2ccccc2s1,40.3,62.2,58.5,–,–,–
O=C(NNC(=O)c1ccccc1F)c1ccc(Cl)c(S(=O)(=O)N2CCOCC2)c1,–,–,–,–,–,–
C=CC[C@@H](CC(=O)N[C@@H](CO)Cc1ccccc1)C(=O)NCCOC(=O)[C@@H](CC=C)Cc1ccc(F)cc1,23.9,–,–,–,–,–
CC(C)CC1=NN2C(=N)/C(=C\c3coc4ccccc4c3=O)C(=O)N=C2S1,44.9,125.2,100.2,–,–,45.1
COc1ccccc1/C=C/CN1CCCC(CCC(=O)NCc2ccc(F)c(F)c2)C1 (stereo not drawn),–,–,–,–,–,–
CC(=O)N1c2ccc(S(=O)(=O)N3CCCC3C(=O)NCc3ccccc3Cl)cc2CC1C (stereo not drawn),–,–,–,–,–,–
CC(C)(C)c1ccc(C(=O)OCCN2CCCCC2)cc1,–,–,–,–,–,45
COc1ccc(-c2cc(C(=O)N3CCN(c4ccccn4)CC3)c3ccccc3n2)cc1,–,–,–,–,–,30.2
CCCCN1C(=O)C(CC(=O)NC2CCCC2)CC(C(=O)N(CC)CC)=C1C (stereo not drawn),26.2,–,–,–,–,–

# Assay outcomes deposited in PubChem by The Scripps Research Institute Molecular Screening Center.
